In general, Inhibition refers to the drop in the measured response relative to a control, in per cent.

The results in this text go back to ChEMBL document CHEMBL4513141, “CO-ADD screening of NIH (USA) - Clinical Collection” (2021).

The structures appear in SMILES notation. Potency and affinity values are given separately.

The first assay has as its system Klebsiella pneumoniae. Conditions: Concentration 20 uM; ASSAY_TEST Inhibition of Bacterial Growth; detection method Absorption (OD600); MEDIA CAMHB; plate type 384well; NBS; CORNING #3640; time 18 hr.
As to `CCN(CC)CCOC(=O)C1(C2CCCCC2)CCCCC1.Cl` [DICYCLOMINE HYDROCHLORIDE], the Inhibition was found to be 5.74%. On the same count and under the same terms, to `CCOc1cc(CC(=O)N[C@@H](CC(C)C)c2ccccc2N2CCCCC2)ccc1C(=O)O` [REPAGLINIDE] belongs 3.14%; to `CC(C)(C)NC(=O)[C@@H]1C[C@@H]2CCCC[C@@H]2CN1C[C@@H](O)[C@H](Cc1ccccc1)NC(=O)[C@H](CC(N)=O)NC(=O)c1ccc2ccccc2n1.CS(=O)(=O)O` [SAQUINAVIR MESYLATE], 4.6%; to `NS(=O)(=O)c1cc2c(cc1Cl)NCNS2(=O)=O` [HYDROCHLOROTHIAZIDE], 14.61%.

Take `COc1cc(C(=O)NS(=O)(=O)c2ccccc2C)ccc1Cc1cn(C)c2ccc(NC(=O)OC3CCCC3)cc12` [ZAFIRLUKAST]: the Inhibition stood at 3.3%. On the same count and under the same terms, then `C[C@]12CCC(=O)C=C1CC[C@@H]1[C@@H]2[C@@H](O)C[C@@]2(C)[C@H]1CC[C@]2(O)C(=O)CO` [HYDROCORTISONE], with 5.06%; and `O=c1c(O[C@@H]2O[C@H](CO)[C@@H](O)[C@H](O)[C@H]2O)c(-c2ccc(O)c(O)c2)oc2cc(O)cc(O)c12` [ISOQUERCETIN], with 10.08%. On the same count and under the same terms, then `COc1ccnc(C[S+]([O-])c2nc3cc(OC(F)F)ccc3[n-]2)c1OC.O.[Na+]` (stereo unspecified) [PANTOPRAZOLE SODIUM], with 5.85%; and `Nc1ccn([C@H]2CC[C@@H](CO)O2)c(=O)n1` [ZALCITABINE], with 8%. Take `C[C@]12CC[C@@H]3c4ccc(O)cc4CC[C@H]3[C@@H]1CC[C@@H]2O` [ESTRADIOL]: the Inhibition was 5.27%. Consider `CC(=O)OCC(=O)NCCCOc1cccc(CN2CCCCC2)c1.Cl` [ROXATIDINE ACETATE HYDROCHLORIDE], for which the Inhibition was 15.18%. With `CN1CCCC(n2nc(Cc3ccc(Cl)cc3)c3ccccc3c2=O)CC1.Cl` (stereo unspecified) [AZELASTINE HYDROCHLORIDE], the Inhibition is -1%.

For `NS(=O)(=O)c1cc2c(cc1C(F)(F)F)NC(Cc1ccccc1)NS2(=O)=O` (stereo unspecified) [BENDROFLUMETHIAZIDE], the Inhibition stood at 6.67%. With `COc1cc2nc(N3CCN(C(=O)C4CCCO4)CC3)nc(N)c2cc1OC` (stereo unspecified) [TERAZOSIN], the Inhibition worked out at 3.6%.

Consider `C=C[C@H]1CN2CC[C@H]1C[C@@H]2[C@@H](O)c1ccnc2ccc(OC)cc12` [QUINIDINE], for which the Inhibition turned out to be 12.62%. Take `CC(CN1c2ccccc2Sc2ccccc21)N(C)C.Cl` (stereo unspecified) [PROMETHAZINE HYDROCHLORIDE]: the Inhibition was determined as 0.77%.

For the compound `CS(=O)(=O)OCCCCOS(C)(=O)=O` [BUSULFAN], the Inhibition was 14.59%. Same read-out and setting: to `Cc1occc(=O)c1O` [MALTOL] belongs 10.28%. For the compound `CN(C)c1nc(N(C)C)nc(N(C)C)n1` [ALTRETAMINE], the Inhibition was 4.59%. Consider `CC(=O)O[C@]1(C(C)=O)CC[C@H]2[C@@H]3C[C@H](C)C4=CC(=O)CC[C@]4(C)[C@H]3CC[C@@]21C` [MEDROXYPROGESTERONE ACETATE], for which the Inhibition is listed as 17.28%.

In the case of `Cc1c(C(=O)NN2CCCCC2)nn(-c2ccc(Cl)cc2Cl)c1-c1ccc(I)cc1`, the Inhibition is -0.74%.

Take `Cc1nc(=O)c2cc(CN(C)c3ccc(C(=O)N[C@@H](CCC(=O)O)C(=O)O)s3)ccc2[nH]1` [RALTITREXED]: the Inhibition was found to be 9.17%. As to `C[C@H]1[C@@H](OC(=O)CCC(=O)O)O[C@@H]2O[C@@]3(C)CC[C@H]4[C@H](C)CC[C@@H]1[C@@]24OO3`, the Inhibition came out at 13.77%. On to `COc1c2occc2cc2ccc(=O)oc12` [METHOXSALEN], for which the Inhibition turned out to be 9.19%.

The subject of the next assay is Candida albicans. Conditions: 20 µM.
With `CCOC(=O)C1=C(C)NC(C)=C(C(=O)OC)C1c1cccc([N+](=O)[O-])c1` (stereo unspecified) [NITRENDIPINE], the Inhibition came out at 3.79%. On the same count and under the same terms, then `CN(C)CCCSc1ccccc1NC(=O)/C=C/c1ccccc1.Cl.O`, with 2.74%; and `CN1C(C(=O)Nc2ccccn2)=C(O)c2ccccc2S1(=O)=O.O`, with 7.55%. On the same count and under the same terms, then `Nc1ccc(S(=O)(=O)c2ccc(N)cc2)cc1` [DAPSONE], with -0.53%; and `Cl.O[C@@H](c1cc(C(F)(F)F)nc2c(C(F)(F)F)cccc12)[C@H]1CCCCN1`, with 5.35%; and `Cl.O=c1n(CCCN2CCN(c3cccc(Cl)c3)CC2)nc2ccccn12` [TRAZODONE HYDROCHLORIDE], with 3.08%. The same measure, in the same setting: to `CCC(=O)OCC(=O)[C@@]1(OC(=O)CC)[C@@H](C)C[C@H]2[C@@H]3CCC4=CC(=O)C=C[C@]4(C)[C@@]3(Cl)[C@@H](O)C[C@@]21C` [BECLOMETHASONE DIPROPIONATE] belongs 3.12%; to `CN(C)CC[C@@H](c1ccc(Cl)cc1)c1ccccn1.O=C(O)/C=C\C(=O)O` [DEXCHLORPHENIRAMINE MALEATE], 2.45%.

Regarding `COc1ccc2[nH]c([S+]([O-])Cc3ncc(C)c(OC)c3C)nc2c1` (stereo unspecified) [OMEPRAZOLE], the Inhibition worked out at 27%. Same read-out and setting: to `CNCCCN1c2ccccc2CCc2ccccc21.Cl` [DESIPRAMINE HYDROCHLORIDE] belongs 2.92%; to `NNC(=O)c1ccncc1` [ISONIAZID], 3.95%; to `CC1CCN(CCCC(=O)c2ccc(F)cc2)CC1.Cl`, 2.99%. For the compound `CC(C)NCC(O)COc1ccc(CC(N)=O)cc1` (stereo unspecified) [ATENOLOL], the Inhibition amounted to 3.26%. Same read-out and setting: then `CCN(CC)CCOC(=O)C1(C2CCCCC2)CCCCC1.Cl` [DICYCLOMINE HYDROCHLORIDE], with 3.82%; and `CCOc1cc(CC(=O)N[C@@H](CC(C)C)c2ccccc2N2CCCCC2)ccc1C(=O)O` [REPAGLINIDE], with 4.01%. Regarding `CC(C)(C)NC(=O)[C@@H]1C[C@@H]2CCCC[C@@H]2CN1C[C@@H](O)[C@H](Cc1ccccc1)NC(=O)[C@H](CC(N)=O)NC(=O)c1ccc2ccccc2n1.CS(=O)(=O)O` [SAQUINAVIR MESYLATE], the Inhibition turned out to be 4.21%. The same measure, in the same setting: then `NS(=O)(=O)c1cc2c(cc1Cl)NCNS2(=O)=O` [HYDROCHLOROTHIAZIDE], with 2.05%. Take `COc1cc(C(=O)NS(=O)(=O)c2ccccc2C)ccc1Cc1cn(C)c2ccc(NC(=O)OC3CCCC3)cc12` [ZAFIRLUKAST]: the Inhibition was found to be 0.8%. As to `C[C@]12CCC(=O)C=C1CC[C@@H]1[C@@H]2[C@@H](O)C[C@@]2(C)[C@H]1CC[C@]2(O)C(=O)CO` [HYDROCORTISONE], the Inhibition was 1.65%.

Regarding `O=c1c(O[C@@H]2O[C@H](CO)[C@@H](O)[C@H](O)[C@H]2O)c(-c2ccc(O)c(O)c2)oc2cc(O)cc(O)c12` [ISOQUERCETIN], the Inhibition is 1.9%. Same read-out and setting: then `COc1ccnc(C[S+]([O-])c2nc3cc(OC(F)F)ccc3[n-]2)c1OC.O.[Na+]` (stereo unspecified) [PANTOPRAZOLE SODIUM], with 19.6%. `Nc1ccn([C@H]2CC[C@@H](CO)O2)c(=O)n1` [ZALCITABINE]: the Inhibition came to 0.46%.

In the case of `C[C@]12CC[C@@H]3c4ccc(O)cc4CC[C@H]3[C@@H]1CC[C@@H]2O` [ESTRADIOL], the Inhibition turned out to be 5.91%. As for `CC(=O)OCC(=O)NCCCOc1cccc(CN2CCCCC2)c1.Cl` [ROXATIDINE ACETATE HYDROCHLORIDE], the Inhibition is 3.06%. The same measure, in the same setting: then `CN1CCCC(n2nc(Cc3ccc(Cl)cc3)c3ccccc3c2=O)CC1.Cl` (stereo unspecified) [AZELASTINE HYDROCHLORIDE], with 4.45%; and `NS(=O)(=O)c1cc2c(cc1C(F)(F)F)NC(Cc1ccccc1)NS2(=O)=O` (stereo unspecified) [BENDROFLUMETHIAZIDE], with 3.76%; and `COc1cc2nc(N3CCN(C(=O)C4CCCO4)CC3)nc(N)c2cc1OC` (stereo unspecified) [TERAZOSIN], with 3.05%.

On to `C=C[C@H]1CN2CC[C@H]1C[C@@H]2[C@@H](O)c1ccnc2ccc(OC)cc12` [QUINIDINE], for which the Inhibition was -0.46%. On the same count and under the same terms, to `CC(CN1c2ccccc2Sc2ccccc21)N(C)C.Cl` (stereo unspecified) [PROMETHAZINE HYDROCHLORIDE] belongs 3.31%; to `CS(=O)(=O)OCCCCOS(C)(=O)=O` [BUSULFAN], 3.72%; to `Cc1occc(=O)c1O` [MALTOL], 4.42%. In the case of `CN(C)c1nc(N(C)C)nc(N(C)C)n1` [ALTRETAMINE], the Inhibition is 4.65%. For the compound `CC(=O)O[C@]1(C(C)=O)CC[C@H]2[C@@H]3C[C@H](C)C4=CC(=O)CC[C@]4(C)[C@H]3CC[C@@]21C` [MEDROXYPROGESTERONE ACETATE], the Inhibition is 4.88%. For the compound `Cc1c(C(=O)NN2CCCCC2)nn(-c2ccc(Cl)cc2Cl)c1-c1ccc(I)cc1`, the Inhibition is 7.4%. On to `Cc1nc(=O)c2cc(CN(C)c3ccc(C(=O)N[C@@H](CCC(=O)O)C(=O)O)s3)ccc2[nH]1` [RALTITREXED], for which the Inhibition stood at 2.26%. Same read-out and setting: then `C[C@H]1[C@@H](OC(=O)CCC(=O)O)O[C@@H]2O[C@@]3(C)CC[C@H]4[C@H](C)CC[C@@H]1[C@@]24OO3`, with 26.5%; and `COc1c2occc2cc2ccc(=O)oc12` [METHOXSALEN], with 5.22%.
